Assay results taken from PubChem BioAssay.

Assay: TLR3 IRF3 reporter activation blockers – cell-based, poly I:C stimulus, luciferase, 10K MLSCN set, primary screen (AID 602277)
Details: HEK293-TLR3 RL24 IRF3 luciferase reporter, at 10 µM, active compounds read high;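 active = inhibition of the reporter signal at or above 50%; inactive = inhibition below 50%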

inhibition, inactive:
CCOCC(=O)Nc1ccc(S(=O)(=O)N2CCOCC2)cc1 19.7%, Cc1cc(NS(=O)(=O)c2ccc(NC(=O)COc3ccc(Cl)cc3)cc2)no1 19.8%, COc1ccc(C2C(C(C)=O)=C(C)N=c3s/c(=C/c4ccc5c(c4)OCO5)c(=O)n32)cc1 (stereo not given) 23.9%, CCOc1ccc(OCC)c(NS(=O)(=O)c2ccc3c(c2)n(C)c(=O)c(=O)n3C)c1 13%, COCCn1nnnc1C(c1ccc(OC)cc1)N1CCN(c2ccccc2F)CC1 (stereo not given) 22.9%, CCOC(=O)Nc1ccc2c(CN3C(=O)NC4(CCCC4)C3=O)cc(=O)oc2c1 -13.9%, CCc1ccc(C2CC(c3cccc(OC)c3)n3nc(N)nc3N2)cc1 (stereo not given) 25.7%, CCOC(=O)N1CCC(NC(=O)CCC(=O)N2CC(C)Oc3ccc(Cl)cc32)CC1 (stereo not given) 6.64%, COc1cccc(C2CC(c3ccc(C)cc3)Nc3nc(N)nn32)c1 (stereo not given) 16.6%, CC1=C/C(=C/N(C)c2ccccc2)C(=O)S1 -17%, CCCN(CCC)C(=O)C1CCN(c2cc(C)nc3c(-c4ccc(OC)c(OC)c4)c(C)nn23)CC1 7.43%, CSc1nc2ccc(S(=O)(=O)N3CCOCC3)cc2s1 15.4%, O=C(CSc1ncn[nH]1)c1ccco1 26.5%, CCNc1ccc2c(Cl)cc(=O)oc2c1 -1.88%, Cn1c(N2CCC(C(N)=O)CC2)nc2c1c(=O)n(Cc1ccc(Br)cc1)c(=O)n2C 1.39%, COCCOC(=O)C1=C(C)OC(N)=C(C#N)C1c1ccc2c(c1)OCO2 (stereo not given) 23.2%, COc1ccc(S(=O)(=O)N(CCN2CCOCC2)Cc2cc(OC)ccc2OC)cc1 33.5%, COC(=O)c1nc(N)sc1-c1ccccc1 37.7%, CC(C)C(c1nnnn1C1CCCC1)N1CCN(C(=O)c2ccco2)CC1 (stereo not given) 4.27%, O=C(Nc1ccccc1-c1nc2ccccc2o1)c1ccc2c(c1)OCCO2 13.7%, N#Cc1nc(COc2ccccc2Cl)oc1N1CCCCCC1 0.00693%, Cn1c(C(=O)NCCCN2CCN(c3ccc(F)cc3)CC2)cc2c(=O)n(C)c3ccccc3c21 39.1%, Cc1[nH]c(=O)[nH]c(=O)c1S(=O)(=O)N1CCCC(C(=O)NCc2ccco2)C1 (stereo not given) 24.8%, COc1ccc(C(=O)CSc2nc(C)cc(=O)[nH]2)cc1 9.5%, Nc1nc(N2CCN(C/C=C/c3ccccc3)CC2)nc2ccccc12 7.48%, COc1ccc(OC)c(C(=O)c2ccc(C(=O)O)cc2)c1 18.4%, CCOC(=O)N1CCN(C(=O)c2ccc(CS(=O)(=O)c3ccc(OC)cc3)o2)CC1 23.8%, CN1C(=O)C(O)(CC(=O)c2ccc3c(c2)OCO3)c2ccccc21 (stereo not given) 32.2%, O=C(COC(=O)c1cc(S(=O)(=O)N2CCOCC2)cs1)c1ccccc1 29.5%, CN1CCN(S(=O)(=O)c2ccc(NC(=O)c3ccc(F)cc3)cc2)CC1 -12.3%, CCOCCCNC(=O)c1cc2sc(Cl)cc2n1CC 19.5%, O=C(Nc1ccc(O)cc1)C1CCCN1S(=O)(=O)c1ccc(F)cc1 (stereo not given) 9.85%, COc1ccc(CCNc2oc(-c3ccco3)nc2C#N)cc1 -18.9%, Cc1cc(OCC(O)CN2CCN(CCO)CC2)ccc1C(C)C (stereo not given) 29.3%, CCOC(=O)c1c(N)nn(C(=O)C(C)C)c1-c1ccccc1 -5.01%, CCOC(=O)c1cccc(NC(=O)C2CCN(S(=O)(=O)c3cccs3)CC2)c1 5.8%, CCOC(=O)c1cccc(NC(=O)CSc2nc3cccnc3n2C)c1 -23.7%, O=C(OCC(=O)c1cccs1)C1=COCCO1 -83.1%, CCCc1cc(C(=O)Nc2ccccc2C(=O)OC)no1 -14.1%, CCCCOc1ccc(-c2nnn(C(C)(C)C(=O)OC)n2)cc1 -125%
